Measured values reported in PubChem BioAssay (NCATS).
Unmarked numbers belong to inactive results. Inconclusive results are not listed. Where a call stands in place of a potency, no number is given. The source made the active and inactive calls. Calls follow the shape of the dose curve; as a rule, active = well fitted curve in the direction sought with a large enough effect; inconclusive = small, poorly fitted or top-dose-only effect, or another doubt; inactive = no such curve, though single readings can be large; an effect the other way counts as inactive or inconclusive.

How the values were obtained:
[1] = qHTS for Inhibitors of Plasmodium falciparum (GB4) proliferation (AID 504315); also: nearly all actives have a fitted effect of over 50% in size; also: potency is read from the fitted curve at half-maximal effect
How it was run: (§1)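 Parasite growth measured as SYBR Green DNA fluorescence (ex 485, em 535 nm) after overnight lysis following 72 h culture at 37 °C, 0.3% parasitemia, 2.5% hematocrit. Values normalized against DMSO and 0.29 uM artemisinin controls, with plate-stack correction.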

[2] = qHTS for Inhibitors of Plasmodium falciparum (HB3) proliferation (AID 504318); also: nearly all actives have a fitted effect of over 60% in size
How it was run: as §1

[3] = qHTS for Inhibitors of Plasmodium falciparum (CP250) proliferation (AID 504320); also: potency is read from the fitted curve at half-maximal effect
How it was run: as §1

[4] = qHTS for Inhibitors of Plasmodium falciparum (7G8) proliferation (AID 504316); also: nearly all actives have a fitted effect of over 65% in size; also: potency is read from the fitted curve at half-maximal effect
How it was run: as §1

[5] = biological target: Cytochrome P450 3A4 (Homo sapiens) (UniProt P08684); assay: qHTS Assay for Activators of Cytochrome P450 3A4 (AID 885); also: nearly all actives have a fitted effect of over 65% in size
How it was run: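 Human CYP3A4 dealkylates Luciferin-PPXE to luciferin, which luciferase detection converts to light. Substrate was at its KM (25uM), buffer 200mM KPO4, reaction 60 min at RT.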

[6] = biological target: Cytochrome P450 2D6 (Homo sapiens) (UniProt P10635); assay: qHTS Assay for Inhibitors and Substrates of Cytochrome P450 2D6 (AID 891);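 also: luciferin methyl ether substrate demethylated by CYP2D6 with NADPH regeneration; nearly all actives have a fitted effect of over 60% in size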
How it was run: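 Luminescent read-out of luciferin formed by 5 nM human CYP2D6 demethylating 30 uM Luciferin-ME EGE (Km level) over 60 min at room temperature after NADPH regeneration addition. Data normalized to full inhibition by 1.43 uM quinidine.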

[7] = biological target: Cytochrome P450 2C19 (Homo sapiens) (UniProt P33261); assay: qHTS Assay for Inhibitors and Substrates of Cytochrome P450 2C19 (AID 899); also: nearly all actives have a fitted effect of over 60% in size
How it was run: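 In 50mM KPO4, the reaction held 5nM enzyme and KM-level (10uM) Luciferin-H EGE; it ran 60 min at 37C after NADPH regeneration and a 10 min compound preincubation. Luminescence values were scaled to 57uM ketoconazole as complete inhibition.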

Chain of Cytochrome P450 2D6 (Homo sapiens) (P10635 whole entry, looked up): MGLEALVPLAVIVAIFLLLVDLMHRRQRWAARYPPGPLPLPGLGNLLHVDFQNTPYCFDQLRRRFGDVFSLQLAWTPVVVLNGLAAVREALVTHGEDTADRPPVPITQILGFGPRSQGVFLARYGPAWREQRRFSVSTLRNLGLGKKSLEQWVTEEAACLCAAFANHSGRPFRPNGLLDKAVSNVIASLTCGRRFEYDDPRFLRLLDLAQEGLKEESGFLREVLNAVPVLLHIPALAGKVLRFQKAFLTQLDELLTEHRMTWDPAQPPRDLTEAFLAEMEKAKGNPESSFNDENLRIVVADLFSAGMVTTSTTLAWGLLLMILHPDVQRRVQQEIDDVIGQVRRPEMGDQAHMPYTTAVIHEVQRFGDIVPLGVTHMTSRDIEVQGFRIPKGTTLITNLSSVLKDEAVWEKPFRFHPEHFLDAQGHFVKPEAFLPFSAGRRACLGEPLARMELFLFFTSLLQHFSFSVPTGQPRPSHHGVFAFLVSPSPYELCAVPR
Chain of Cytochrome P450 3A4 (Homo sapiens) (P08684 whole entry, looked up): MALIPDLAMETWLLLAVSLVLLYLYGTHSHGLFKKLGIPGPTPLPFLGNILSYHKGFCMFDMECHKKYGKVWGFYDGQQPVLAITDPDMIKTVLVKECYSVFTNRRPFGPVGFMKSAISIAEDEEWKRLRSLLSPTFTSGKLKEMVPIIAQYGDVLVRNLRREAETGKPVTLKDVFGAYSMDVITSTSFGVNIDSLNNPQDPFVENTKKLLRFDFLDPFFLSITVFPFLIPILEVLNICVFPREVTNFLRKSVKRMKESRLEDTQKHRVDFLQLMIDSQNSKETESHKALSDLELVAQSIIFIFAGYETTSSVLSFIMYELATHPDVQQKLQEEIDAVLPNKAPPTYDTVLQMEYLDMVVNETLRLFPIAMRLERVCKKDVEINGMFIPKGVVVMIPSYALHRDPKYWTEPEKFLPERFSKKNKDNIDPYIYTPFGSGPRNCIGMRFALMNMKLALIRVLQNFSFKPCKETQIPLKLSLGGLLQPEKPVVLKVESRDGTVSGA
Chain of Cytochrome P450 2C19 (Homo sapiens) (P33261 whole entry, looked up): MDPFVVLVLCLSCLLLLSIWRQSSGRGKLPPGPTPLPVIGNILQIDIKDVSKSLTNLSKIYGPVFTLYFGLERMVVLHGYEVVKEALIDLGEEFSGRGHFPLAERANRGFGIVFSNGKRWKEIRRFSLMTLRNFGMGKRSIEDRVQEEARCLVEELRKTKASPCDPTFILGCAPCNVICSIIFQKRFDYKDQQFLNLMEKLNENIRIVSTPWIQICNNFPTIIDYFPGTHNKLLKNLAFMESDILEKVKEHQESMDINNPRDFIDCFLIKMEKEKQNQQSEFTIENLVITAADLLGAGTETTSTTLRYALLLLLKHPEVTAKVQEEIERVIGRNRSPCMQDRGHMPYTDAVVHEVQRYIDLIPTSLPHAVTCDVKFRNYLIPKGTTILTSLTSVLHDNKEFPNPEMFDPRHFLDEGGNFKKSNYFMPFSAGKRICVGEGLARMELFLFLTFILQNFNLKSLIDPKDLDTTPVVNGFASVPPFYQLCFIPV

## C[C@H]1Cc2c(-c3ccccc3)nc3c(c2CO1)CN(C(=O)c1cc(I)ccc1F)CC3
[1]
  Potency: inactive
[2]
  Potency: inactive
[3]
  Potency: inactive

## COC/C=C/C1=CC2=CC(=O)C(C)(OC(=O)c3cnc4ccccc4n3)C(=O)C2=CN1CCCCO (centres undefined)
[1]
  Potency: inactive
[4]
  Potency: inactive
[3]
  Potency: inactive

## CCN1C(=O)N[C@@H](c2cccs2)C(C(C)=O)=C1C
[1]
  Potency: inactive
[4]
  Potency: inactive
[2]
  Potency: inactive
[3]
  Potency: inactive

## C=C[C@@]1(C)CC[C@H](O)[C@H]2C(=O)CCC[C@H]21
[1]
  Potency: inactive
[4]
  Potency: inactive
[3]
  Potency: inactive

## C=C(C)C(=O)c1ccc2c(c1)OCO2
[1]
  Potency: inactive
[4]
  Potency: inactive
[3]
  Potency: inactive

## CC1(C)O[C@@H]2[C@@H](O1)C(c1ccccc1)(c1ccccc1)OP(=O)(O)OC2(c1ccccc1)c1ccccc1
[1]
  Potency: inactive
[4]
  Potency: inactive
[3]
  Potency: inactive

## C#CCCCON=C1C[C@@H](O)[C@@H](O)[C@@H]2[C@H]3C(=O)N([C@@H](C)c4ccccc4)C(=O)[C@@H]3CC[C@H]12
[1]
  Potency: inactive
[3]
  Potency: inactive

## COCOc1c2c(c(OCOC)c3c(OCOC)cccc13)C(=NNS(C)(=O)=O)C1=C2CCCC1
[1]
  Potency: inactive
[4]
  Potency: 1690 nM (active)
[3]
  Potency: inactive

## Cc1cc2c(c(=O)n1-c1ccccc1)[C@H]1O[C@](c3ccsc3)(Cc3cc(C#N)ccc31)O2
[1]
  Potency: inactive
[3]
  Potency: inactive

## CCCCC1=CC2=CC(=O)C(C)(OC(=O)CC)C(=O)C2=CN1CC(C)C (centres undefined)
[1]
  Potency: inactive
[4]
  Potency: inactive
[3]
  Potency: inactive

## CC(CCN1CCCCc2nc(C)c(C)cc21)=NO[C@@H](C)c1cn([C@H](CO)Cc2ccccc2)nn1
[1]
  Potency: inactive
[3]
  Potency: inactive

## CCCCc1nc2c(c3c1C[C@H](C)OC3)CN(S(=O)(=O)c1ccc3c(c1)OCCN3C)CC2
[1]
  Potency: inactive
[4]
  Potency: inactive
[3]
  Potency: inactive

## COC(=O)C1=C(C(=O)OC)[C@@H]2N(C)c3ccc(OC)cc3[C@@]23C[C@@H](C(=O)OC)N(S(=O)(=O)c2ccc(OC)cc2)C3=N1
[1]
  Potency: inactive
[2]
  Potency: inactive
[3]
  Potency: inactive

## C=CCN1C=C2C(=O)C(C)(OC(=O)CCC(=O)OC)C(=O)C(Br)=C2C=C1c1ccc(OC)cc1 (centres undefined)
[1]
  Potency: inactive
[4]
  Potency: inactive
[2]
  Potency: inactive
[3]
  Potency: inactive

## COc1cccc([C@@H]2Oc3ccc(Br)cc3[C@H](O)[C@@H]2O)c1
[1]
  Potency: inactive
[4]
  Potency: inactive
[3]
  Potency: inactive

## CC#CCN1c2ccccc2[C@]23C[C@@H](C(=O)OC)N(C(=O)c4ccco4)C2=NC(C(=O)OC)=C(C(=O)OC)[C@H]13
[1]
  Potency: inactive
[4]
  Potency: inactive
[3]
  Potency: inactive

## COc1ccc(O[C@H]2C=C[C@@H](c3ccccc3)O[C@H]2COC(=O)CCC(C)=NO[C@H](C)c2cn([C@H](CO)Cc3ccccc3)nn2)cc1
[1]
  Potency: inactive
[4]
  Potency: 1510 nM (active)
[3]
  Potency: inactive

## C[C@H]1Cc2c(COc3ccccc3)nc3c(c2CO1)CN(S(=O)(=O)c1ccc(Cl)c2nonc12)CC3
[1]
  Potency: inactive
[2]
  Potency: inactive
[3]
  Potency: inactive

## COC(=O)C1=C(C(=O)OC)[C@@H]2N(C)c3ccc(OC)cc3[C@@]23C[C@@H](C(=O)OC)N(S(=O)(=O)c2c(C)noc2C)C3=N1
[1]
  Potency: inactive
[2]
  Potency: inactive
[3]
  Potency: inactive

## COC(=O)CCCC1=CC2=C(c3ccccc3)C(=O)C(C)(OC(=O)C3CCCC3)C(=O)C2=CN1CCc1c[nH]c2ccccc12 (centres undefined)
[1]
  Potency: inactive
[4]
  Potency: inactive
[3]
  Potency: inactive

## COC(=O)CCC(=O)OC1(C)C(=O)C2=CN(CCc3c[nH]c4ccccc34)C(c3ccc(OC)cc3)=CC2=C(Br)C1=O (centres undefined)
[1]
  Potency: inactive
[2]
  Potency: inactive
[3]
  Potency: inactive

## CCCCCC(=O)c1cc(CC(C(=O)OC)C(=O)OC)cc2cc(OC)c(OC)cc12
[5]
  activity change, positive = activation: -51.6% [at 11.4 µM]
[6]
  Potency: inactive
[7]
  Potency: inactive
[1]
  Potency: inactive
[4]
  Potency: inactive
[3]
  Potency: inactive

## C[C@@H]1CC[C@H]2C(=O)N(Cc3ccccc3)C[C@H](O)CN2[C@H]1c1ccc(Br)cc1
[1]
  Potency: inactive
[3]
  Potency: inactive

## COC(=O)C1=C(C(=O)OC)[C@@H]2Nc3ccccc3[C@@]23C[C@@H](C(=O)OC)N(C(=O)C2CCC2)C3=N1
[1]
  Potency: inactive
[3]
  Potency: inactive

## COC(=O)CCC(=O)OC1(C)C(=O)C=C2C=C(C3CC3)N(c3ccc(OC)cc3)C=C2C1=O (centres undefined)
[1]
  Potency: inactive
[3]
  Potency: inactive

## COC(=O)N1C2=C(c3ccccc3[C@@H]1CC(=O)Nc1ccc3ccc4cccc5ccc1c3c45)[C@@H]1C(=O)N(c3ccccc3)C(=O)[C@@H]1[C@H](C)C2
[1]
  Potency: 1510 nM (active)
[4]
  Potency: 1510 nM (active)
[3]
  Potency: 1510 nM (active)

## COc1ccc(CN2C=C3C(=O)C(C)(OC(=O)CCc4ccccc4)C(=O)C=C3C=C2c2ccc(C#N)cc2)cc1 (centres undefined)
[1]
  Potency: inactive
[3]
  Potency: inactive
